VP16 counter = Gal4-VP16 reporter inhibition counter-screen. Drosophila S2 Gal4-VP16 UAS-luciferase, luminescence, 20 h. Potency, µM (top dose mostly 53.6 µM), inactives show at the highest dose activity, negative = inhibition, usual class: inhibitors. 310,000 tested, 3.5% active. AID 2546;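 also: Gal4-VP16 expression switched on by copper sulfate through the metallothionein promoter; % is scaled to controls: 0 for no effect and ±100 for the full control effect; nearly all actives have a fitted effect of over 50% in size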
Sfp inh = inhibitors of Bacillus subtilis Sfp phosphopantetheinyl transferase | Q9F4F7 | Biochemical Sfp PPTase activity, qHTS | Potency, µM, for inactives: largest response in the series, negative = inhibition, hits mostly inhibitors | 310,000 tested, 3.5% active | AID 1490;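 also: the enzyme is Sfp with the accession as filed and its product quenches rhodamine fluorescence; 0% = enzyme reaction without inhibitor and -100% = no enzyme wells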
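Buffer: 50 mM Hepes-Na pH 7.6, 10 mM MgCl2, 0.01% Nonidet P-40, 0.01% BSA. Enzyme 15 nM, pre-exposed to compound 15 min; substrates then added and fluorescence change tracked over 30 min.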
PINK1 modulator = PINK1 expression modulation; PINK1 immunofluorescence, high-content cytometry, 24 h; Potency, µM (highest dose often 76.6 µM), for the others: at the highest dose activation (PINK1 increase), usual class: activators; 410,000 tested, 0.2% active; active = well fitted activation curve with a large enough effect; inconclusive = small, poorly fitted or top-dose-only effect; cell line not stated here; also: % of control where 0% means no effect; nearly all actives have a fitted effect of over 65% in size
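Stable cell line treated 24 h with compounds at 5 concentrations (CCCP controls), then fixed and immunostained for PINK1 plus nuclear and cell stains; PINK1 immunofluorescence quantified by laser-scanning microplate cytometry.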
Epigenetic reg = derepresses silenced GFP reporter in murine cells; murine LDR cells, GFP reporter derepression, 30 h; Potency, µM (doses to about 53.9 µM), for inactives: at the top dose GFP activation, usual class: activators; 280,000 tested, 0.2% active; also: % of control where 0% means no effect; nearly all actives have a fitted effect of over 60% in size
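Derepression of a silenced CMV-GFP reporter in murine LDR cells is scored by enumerating GFP-positive cells with a laser-scanning microplate cytometer after 30 hours of treatment at 37 C.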
ClpP mod = qHTS Assay for Activators of ClpP. 340,000 tested, 1.9% active. ATP-dependent Clp protease proteolytic subunit (Bacillus subtilis (strain 168)), P80244. Potency, µM (top dose mostly 57.5 µM), inactives show top-dose activity change, negative = active. purified B. subtilis ClpP, FRET peptide cleavage, 20 min; active = well fitted falling curve with a large enough effect; inconclusive = small, poorly fitted or top-dose-only effect; inactive = no such curve, though single readings can be large or run the other way; also: the source files actives as falling curves though it sought activators and does not explain the sign; nearly all actives have a fitted effect of over 65% in size
Target sequence (P80244 whole entry, looked up): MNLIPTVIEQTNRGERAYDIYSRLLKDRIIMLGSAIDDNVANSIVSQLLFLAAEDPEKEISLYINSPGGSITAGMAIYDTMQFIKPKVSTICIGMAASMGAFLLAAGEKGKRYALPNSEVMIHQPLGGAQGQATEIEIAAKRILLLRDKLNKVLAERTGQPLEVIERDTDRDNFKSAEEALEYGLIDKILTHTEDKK
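ClpP 10 microg/mL final, pH 8 Tris/KCl buffer with BSA, glycerol, Tween-20; compound pinned in; FRET-FV substrate; RT 20 min; Ex320/Em430; ΔFRET vs ADEP 5.8 microM, DMSO, no enzyme.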
RORgamma inh = inhibitors of mouse ROR gamma transcriptional activity. P51450. Drosophila S2 Gal4-RORgamma UAS-luciferase reporter, 20 h. Potency, µM (doses to about 53.6 µM), for inactives: at the top dose activity change, negative = inhibition, most hits filed as inhibitors. 310,000 tested, 5.4% active. AID 2551; also: % is scaled to controls: 0 for no effect and ±100 for the full control effect; nearly all actives have a fitted effect of over 60% in size
Target sequence (P51450 whole entry, looked up, the tested form may be a part): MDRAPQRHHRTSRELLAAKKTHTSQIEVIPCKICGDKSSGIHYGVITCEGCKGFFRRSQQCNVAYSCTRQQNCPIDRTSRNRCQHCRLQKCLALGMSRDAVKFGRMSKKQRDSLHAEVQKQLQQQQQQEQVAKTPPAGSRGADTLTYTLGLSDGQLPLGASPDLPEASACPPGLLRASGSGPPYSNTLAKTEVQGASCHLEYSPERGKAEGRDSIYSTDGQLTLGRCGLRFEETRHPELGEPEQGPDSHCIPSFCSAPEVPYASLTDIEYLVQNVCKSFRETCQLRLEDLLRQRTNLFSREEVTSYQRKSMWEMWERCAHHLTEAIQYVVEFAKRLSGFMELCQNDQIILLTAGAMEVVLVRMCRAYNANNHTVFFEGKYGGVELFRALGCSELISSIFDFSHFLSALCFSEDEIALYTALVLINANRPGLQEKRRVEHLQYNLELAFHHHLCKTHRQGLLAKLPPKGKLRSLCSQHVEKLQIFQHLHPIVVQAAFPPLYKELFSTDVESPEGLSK
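In this cell-based reporter format, copper sulfate (700 uM final) drives Gal4–ROR gamma fusion expression from a metallothionein promoter in Drosophila Schneider cells; compounds preincubated 1 hr, reporter read after 20 hr at ambient temperature.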
The depositor's hits bear a star; ? = inconclusive; . = no result shown; [ ] = remark or other dose. An excerpt weighted towards active compounds, which were near 8.1% of everything screened. Unless noted, calls follow the shape of the dose curve; as a rule, active = well fitted curve in the direction sought with a large enough effect; inconclusive = small, poorly fitted or top-dose-only effect, or another doubt; inactive = no such curve, though single readings can be large; an effect the other way counts as inactive or inconclusive. Potency is read from the fitted curve at half-maximal effect.

SMILES	VP16 counter	Sfp inh	PINK1 modulator	Epigenetic reg	ClpP mod	RORgamma inh
O=C(Nc1nc2ccccc2[nH]1)c1ccc(Cl)c(S(=O)(=O)N2CCCC2)c1	8.9µM*	13%	0%	2%	-10%	6.3µM*
O=C1C=C(NCCN2CCOCC2)C(=O)c2cnccc21	?	-9%	.	-1%	.	10µM*
Cc1cc(C)cc(N=C2NC(=O)/C(=C/c3cccs3)S2)c1	16µM*	-2%	3%	1%	-2%	?
CC(=O)c1ccc(-n2nnnc2SCC(=O)Nc2sc(C)c(C)c2C#N)cc1	?	50µM*	7%	-1%	2%	-6%
Cc1nc2c(C(=O)N3CCN(C)CC3)cnn2c(C)c1Cc1ccc(Cl)cc1	2%	3%	?	-5%	25µM*	6%
COc1ccc(/C=C(\NC(=O)c2ccccc2)C(=O)N/N=C/c2ccncc2)cc1	-1%	15%	?	1%	0%	30%
COc1ccc(-c2ccc(C(=O)Nc3ccc(OC)nc3)c3occc23)c(C)c1	.	.	5%	.	35µM*	.
COc1ccc(CNC(=O)CCCn2c(=S)[nH]c3cc4c(cc3c2=O)OCO4)cc1	0%	-1%	8%	.	-9%	-23%
S=c1nc(SCc2ccccc2)[nH]c2ccccc12	10µM*	15%	4%	1%	.	1.4µM*
NC(C(=O)NC1C(=O)N2C(C(=O)O)=C(Cl)CSC12)c1ccccc1 (stereo not drawn)	4%	-84%	.	-1%	.	-12%
CN1CCN(CC(=O)Nc2ccc(Oc3ccccc3)cc2)CC1	0%	1%	-1%[38.3 µM]	-3%	-1%	-4%
CC(O)(COc1ccccc1)c1ccc2c(c1)CN(Cc1cccc3cccnc13)CCO2 (stereo not drawn)	.	.	0%	.	.	.
COCCN1C(=O)N[C@@H](c2cccc(C(F)(F)F)c2)C(C(C)=O)=C1C	-3%	-1%	.	0%	.	-11%
CCCCCCCCCCN(CCCCCCCCCC)c1ccc(/C=C/c2ccnc3ccccc23)cc1	.	.	2%	.	1%	.
N#Cc1ccc(-c2csc(NNC(=O)c3ccccc3)n2)cc1	?	-10%	1%	0%	-13%	11µM*
COc1ccc(C(=O)NN=C(Cc2ccccc2)Cc2ccccc2)cc1OC	?	3%	1%	1%	1%	11µM*
Cn1c2ccccc2c2c(C(=O)N3CCN(c4cccc(Cl)c4)CC3)cn(C3CCCCC3)c(=O)c21	.	.	-1%	0%	?	.
COc1ccccc1N1CSC2=C(C#N)C(c3ccc(SC)cc3)CC(=O)N2C1 (stereo not drawn)	9%	3.5µM*	0%	0%	13%	-23%
CO/N=C/C(c1ncc(C(F)(F)F)cc1Cl)S(=O)(=O)c1ccccc1 (stereo not drawn)	2%	-1%	2%	.	2%	0%
Cc1cccc(-c2noc(-c3ccccc3C(=O)NCc3ccco3)n2)c1	?	40µM*	3%	0%	0%	-18%
Cc1ccc(N2C(=O)c3cccc4cccc(c34)C2=O)cc1	-13%	12%	1%	0%	.	-32%
S=c1nccc(-c2cccs2)[nH]1	7.9µM*	?	-1%	-1%	0%	4µM*
Cc1ccc(C)c2[nH]c(=O)c(C(c3nnnn3C3CCCC3)N3CCOCC3)cc12 (stereo not drawn)	8%	3%	5%[38.3 µM]	0%	25µM*	-3%
NS(=O)(=O)c1ccc(CCNC(=O)c2ccc[nH]c2=S)cc1	11µM*	56µM*	0%	.	-2%	?
COC(=O)c1c(NC(=S)NC(=O)c2ccco2)sc2c1CCCC2	?	13%	8%	4%	-2%	2.5µM*
SMILES	VP16 counter	Sfp inh	PINK1 modulator	Epigenetic reg	ClpP mod	RORgamma inh
Cc1ccc[n+](C2C(c3ccc([N+](=O)[O-])cc3)C(C#N)=C([S-])NC2(O)C2CC2)c1 (stereo not drawn)	25%	25µM*	0%	-2%	-1%	-21%
CCOC(=O)/C=C1/N(C)c2ccccc2C1(C)C	-4%	4%	6%	0%	.	-12%
Cn1cc(Cl)c(-c2n[nH]c(=S)n2C2CCCCC2)n1	?	25%	2%	2%	.	6.3µM*
CC(C)C[C@@H](CC(=O)N[C@@H](CCC(=O)O)CC(=O)O)NC(=O)[C@@H]1CNCC[C@H]1NC(=O)C[C@@H](NC(=O)C[C@H](CO)NC(=O)[C@@H]1CNCC[C@H]1N)C(C)C	6%	-4%	.	-1%	.	-15%
COc1ccc(C(=O)Nc2nc3cc4c(cc3s2)OCCO4)c(OC)c1	0.4µM*	4%	2%	2%	-34%	0.028µM*
CC(=O)O[C@@H]1C(CO[Si](C)(C)C(C)(C)C)=C(Br)C(=O)[C@@H]2O[C@]12C	?	50µM*	.	3%	.	?
CN(C)S(=O)(=O)c1cccc(C(=O)N2CCc3ccccc32)c1	-7%	9%	-1%	-1%	-2%	-16%
Cc1cccc(OCc2n[nH]c(=S)o2)c1	-9%	11%	-5%	-1%	0%	-38%
O=C(/C=C/c1ccc(O)c(O)c1)O[C@@H](C(=O)O)[C@@H](OC(=O)/C=C/c1ccc(O)c(O)c1)C(=O)O	-3%	.	.	.	.	-21%
Cc1ccc(C)c(N2CN(Cc3ccco3)CNC2=S)c1	10µM*	18%	0%	0%	-2%	6.3µM*
COc1ccc(C2=Nn3c(nnc3-c3cc(OC)cc(OC)c3)SC2)cc1	-24%	-24%	.	.	.	-8%
S=c1[nH]nc(-c2ccccc2)n1/N=C/c1cccs1	-1%[0.365 µM]	-28%	-5%[38.3 µM]	-6%	1%	4µM*
O=C(COC(=O)c1ccccc1)NCc1ccco1	1%	-20%	6%	1%	-2%	2%
CC(=O)N(C)c1ccc(N=Nc2c(C)[nH]n(C(N)=S)c2=O)cc1	3.2µM*	?	2%	0%	0%	0.35µM*
O=C1C=C(N2CCCCCC2)C(=O)N1c1ccc(Cl)cc1	-25%	-8%	0%	.	.	-23%
COCCn1c(=NC(=O)c2cc(-c3cccs3)nc3ccccc23)sc2cc(S(N)(=O)=O)ccc21	-22%	7%	6%	2%	1%	?
CC(C)(C)C(=O)Nc1ccc2nc(SCC(=O)N3CCCC3)sc2c1	.	.	0%	2%	-5%	.
CCOC(=O)c1ccc(N=Nc2c(C)[nH]n(-c3ccccc3)c2=O)cc1	-14%	-15%	4%	.	0%	23%
O=S(=O)(c1ccc2c(c1)OCCO2)N1CCC(c2nc3ccccc3s2)CC1	-8%	5%	11µM*	6%	2%	0%
CC1=C(C(=O)OCC2CCCO2)C(c2ccsc2)C2=C(CC(C)(C)CC2=O)N1 (stereo not drawn)	-13%	11%	0%	-1%	-17%	10%
Cc1nc(-c2ccccn2)nc(SCC(=O)N2CCOCC2)c1Cl	-4%	16µM*	-1%	-4%	-4%	-20%
Cc1cccc(/C=N/NC(=O)c2cc(Br)ccc2OCc2ccccc2)n1	-24%	-18%	2%	.	.	?
O=[N+]([O-])c1cccc(/C=N/NC2=NS(=O)(=O)c3ccccc32)c1	1%	6%	0%	-4%	.	-6%
COC(=O)c1cccc(NC(=S)NCc2ccc(F)cc2)c1	?	3%	-1%	1%	.	10µM*

Assay outcomes deposited in PubChem BioAssay by National Center for Advancing Translational Sciences (NCATS).
